Results reported in PubChem BioAssay AID1780 (National Center for Advancing Translational Sciences (NCATS), 2009).
Calls of active or inactive are those of the source. Calls follow the shape of the dose curve; as a rule, active = well fitted curve in the direction sought with a large enough effect; inactive = no such curve, though single readings can be large or run the other way.

The compounds below were run against Pyruvate kinase PKM (Homo sapiens) (UniProt P14618) (assay: Confirmation Concentration-Response Assay for Activators of Human Muscle isoform 1 Pyruvate Kinase). Settings: purified hPK-M1, Kinase-Glo ATP luminescence, 1 h; series mostly up to 57.5 µM.
Pyruvate kinase PKM (Homo sapiens), sequence (P14618 whole entry, looked up, canonical isoform): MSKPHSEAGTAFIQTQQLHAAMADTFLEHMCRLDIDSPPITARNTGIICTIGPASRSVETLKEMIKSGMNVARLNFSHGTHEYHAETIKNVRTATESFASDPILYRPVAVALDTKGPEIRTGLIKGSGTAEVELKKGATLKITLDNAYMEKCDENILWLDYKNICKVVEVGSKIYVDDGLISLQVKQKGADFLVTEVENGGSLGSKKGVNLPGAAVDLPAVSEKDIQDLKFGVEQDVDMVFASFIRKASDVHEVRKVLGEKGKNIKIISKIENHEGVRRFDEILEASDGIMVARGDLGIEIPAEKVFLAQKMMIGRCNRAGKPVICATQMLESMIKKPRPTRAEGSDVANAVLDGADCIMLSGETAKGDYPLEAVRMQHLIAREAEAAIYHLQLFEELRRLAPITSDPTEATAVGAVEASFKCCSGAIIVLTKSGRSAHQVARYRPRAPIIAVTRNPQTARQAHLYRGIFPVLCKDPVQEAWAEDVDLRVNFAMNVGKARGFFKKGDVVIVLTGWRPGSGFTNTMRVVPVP
Source text: Confirmatory assay NIH Chemical Genomics Center [NCGC] Matthew G. Vander Heiden, M.D., Ph.D. [Harvard Medical School, 77 Avenue Louis Pasteur, Boston, MA 02115] NCGC Assay Overview: Human pyruvate kinase […] (hPK-M1) enzyme was supplied as a highly purified (>95% pure) preparation from Harvard Medical School and assayed for its ability to generate ATP from ADP using phosphoenolpyruvate (PEP) as a substrate. ATP generation was detected in a coupled reaction by luciferase-mediated luminescence, an ATP-dependent process. Pyruvate kinase substrates, PEP and ADP, were present in the assay at Km and approximately 10-fold below Km respectively. The enzyme was assayed at an intermediate level of activity to screen for both inhibitors and activators.
NCGC Assay Protocol Summary for M1-isoform: Three uL of substrate mix (at r.t.) in assay buffer (50 mM Imidazole pH7.2, 50 mM KCl, 7 mM MgCl2, 0.01% Tween 20, 0.05% BSA) was dispensed into white solid bottom 1,536 well microtiter plates so that the final concentrations of substrates in the assay were 0.1 mM ADP and 0.5 mM PEP. 23 nL of compound were delivered by a pin tool and 1 uL of enzyme mix (final concentration of 1 nM) in assay buffer (4 degree Celsius) was added. Plates were incubated at room temperature for 1 hour. Two uL of detection mix (Kinase-Glo, Promega; at 4 degree Celsius protected from light) was added and luminescence read by a ViewLux (Perkin Elmer) at 1 second exposure/plate. Data were normalized to the uninhibited (row 31). Additionally, a no enzyme and 5-fold enzyme control was dispensed in row 32, split equally between the two conditions.
In the case of `COc1cc2c(s1)c1cnn(Cc3ccccc3F)c(=O)c1n2C`, the outcome is reported as “inactive”.
`COc1ccc(Cn2ncc3c4sc(C)cc4n(C)c3c2=O)cc1F` was tested, and the outcome was “inactive”.
`O=S(=O)(c1ccc(Cl)cc1)N1CCN(S(=O)(=O)c2ccc3c(c2)OCCO3)CC1` was tested, and the outcome was “inactive”.
`C[C@@H]1CN(S(=O)(=O)c2ccc3c(c2)OCCO3)CCN1S(=O)(=O)c1c(F)cccc1F` was tested, and the outcome was “inactive”.
For `O=S(=O)(NC1CCN(S(=O)(=O)c2ccc3c(c2)OCCO3)C1)c1c(F)cccc1F` (stereo not given), the outcome was “inactive”.
`CSc1cc2c(s1)c1cnn(Cc3ccccc3F)c(=O)c1n2C` was tested, and the outcome was “inactive”.
`O=S(=O)(c1c(F)cccc1F)N1CCN(S(=O)(=O)c2c(F)cccc2F)CC1` was tested, and the outcome was “inactive”.
For `Cc1cc2c(s1)c1cnn(Cc3ccc(F)cc3F)c(=O)c1n2C`, the outcome was “inactive”.
For `O=S(=O)(c1ccc2c(c1)OCCO2)N1CCN(S(=O)(=O)c2ccccc2F)CC1`, the outcome was “inactive”.
With `Cc1cc2[nH]c3c(=O)n(Cc4ccccc4F)ncc3c2s1` the outcome was “inactive”.
For `Cc1nc2ccc(S(=O)(=O)N3CCN(S(=O)(=O)c4c(F)cccc4F)CC3)cc2s1`, the outcome was “inactive”.
`Cc1cc2c(s1)c1cnn(Cc3ccccc3F)c(=O)c1n2C(C)C` was tested, and the outcome was “inactive”.
In the case of `CC(=O)c1cc2c(s1)c1cnn(Cc3ccccc3F)c(=O)c1n2C`, the outcome is reported as “inactive”.
For `Cc1ccc(Cn2ncc3c4sc(C)cc4n(C)c3c2=O)c(C)c1`, the outcome was “inactive”.
In the case of `O=S(=O)(NCCCNS(=O)(=O)c1c(F)cccc1F)c1ccc2c(c1)OCCO2`, the outcome is reported as “inactive”.
In the case of `Cc1cc2c(s1)c1c(C)nn(Cc3ccccc3F)c(=O)c1n2C`, the outcome is reported as “inactive”.
With `Cn1ccc2cc(S(=O)(=O)N3CCN(S(=O)(=O)c4c(F)cccc4F)CC3)ccc21` the outcome was “inactive”.
`Cc1cc2c(s1)c1cnn(Cc3ccc(C(F)(F)F)cc3F)c(=O)c1n2C` was tested, and the outcome was “inactive”.
In the case of `O=S(=O)(c1ccc(F)cc1)N1CCN(S(=O)(=O)c2ccc3c(c2)OCCO3)CC1`, the outcome is reported as “inactive”.
For `Cn1c2ccsc2c2ncn(Cc3ccccc3F)c(=O)c21`, the outcome was “inactive”.
With `O=S(=O)(c1ccc2c(c1)OCO2)N1CCN(S(=O)(=O)c2c(F)cccc2F)CC1` the outcome was “inactive”.
With `O=S(=O)(c1ccc2c(c1)OCCO2)C1CCN(S(=O)(=O)c2c(F)cccc2F)CC1` the outcome was “inactive”.
With `O=S(=O)(NC1CCN(S(=O)(=O)c2ccc3c(c2)OCCO3)CC1)c1c(F)cccc1F` the outcome was “inactive”.
For `CC(C)c1cc2c(s1)c1cnn(Cc3ccccc3F)c(=O)c1n2C`, the outcome was “inactive”.
In the case of `Cc1cc2c(s1)c1cnn(Cc3ccccc3F)c(=O)c1n2C`, the outcome is reported as “inactive”.
In the case of `COC(=O)c1cc2c(s1)c1cnn(Cc3ccccc3F)c(=O)c1n2C`, the outcome is reported as “inactive”.
For `O=S(=O)(c1ccc2c(c1)OCCO2)N1CCN(S(=O)(=O)c2c(F)ccc(O)c2F)CC1`, the outcome was “inactive”.
With `Cc1cc2c(s1)c1cnn(Cc3ccccc3Cl)c(=O)c1n2C` the outcome was “inactive”.
In the case of `Cc1cc2c(s1)c1cnn(Cc3ccc(C)c(F)c3F)c(=O)c1n2C`, the outcome is reported as “inactive”.
For `O=S(=O)(c1ccccc1)N1CCN(S(=O)(=O)c2ccc3c(c2)OCCO3)CC1`, the outcome was “inactive”.
`CN1CCOc2ccc(S(=O)(=O)N3CCN(S(=O)(=O)c4c(F)cccc4F)CC3)cc21` was tested, and the outcome was “inactive”.
For `COc1ccc(Cn2ncc3c4sc(C)cc4n(C)c3c2=O)cc1`, the outcome was “inactive”.
`O=S(=O)(NCCCCCNS(=O)(=O)c1c(F)cccc1F)c1ccc2c(c1)OCCO2` was tested, and the outcome was “inactive”.
`O=S(=O)(NC1CCN(S(=O)(=O)c2c(F)cccc2F)CC1)c1ccc2c(c1)OCCO2` was tested, and the outcome was “inactive”.
`Cc1cc2c(s1)c1cnn(Cc3ccc(F)c(F)c3F)c(=O)c1n2C` was tested, and the outcome was “inactive”.
For `CC(O)c1cc2c(s1)c1cnn(Cc3ccccc3F)c(=O)c1n2C` (stereo not given), the outcome was “inactive”.
With `Cc1cc2c(s1)c1cnn(Cc3ccc(Cl)cc3)c(=O)c1n2C` the outcome was “inactive”.
For `Cc1cc2c(s1)c1cnn(Cc3c(F)c(F)cc(F)c3F)c(=O)c1n2C`, the outcome was “inactive”.
For `O=S(=O)(c1ccc2ccccc2c1)N1CCN(S(=O)(=O)c2c(F)cccc2F)CC1`, the outcome was “inactive”.
With `COc1cc(F)c(S(=O)(=O)N2CCN(S(=O)(=O)c3ccc4c(c3)OCCO4)CC2)c(F)c1` the outcome was “inactive”.
